These results are taken from PubChem BioAssay (NCATS).

The target in assay [1] is Cytochrome P450 3A4 (Homo sapiens) (UniProt P08684). In words: qHTS Assay for Inhibitors and Substrates of Cytochrome P450 3A4 (AID 884). Also: nearly all actives have a fitted effect of over 50% in size. Also: potency is read from the fitted curve at half-maximal effect. As to activity change, negative = inhibition: % is scaled to controls: 0 for no effect and ±100 for the full control effect. In a few lines:
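Luminescent readout of luciferin produced by CYP3A4 (20 nM) dealkylation of Luciferin-PPXE, 25 uM (its KM). NADPH-driven reaction ran 60 min at RT after 10 min compound preincubation; data scaled to 57 uM ketoconazole as 100% inhibition.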
In general terms: qHTS replaces the single test concentration by a dilution series.

Assay [2] shares this target. Description: qHTS Assay for Activators of Cytochrome P450 3A4 (AID 885). Also: nearly all actives have a fitted effect of over 65% in size. In outline: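 Activators are scored by enhanced luminescence from CYP3A4 conversion of luciferin-PPXE (25uM, equal to KM) to luciferin, after 60 min at RT with an NADPH-regenerating system.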
Assay [3] in a line: Confirmation and Secondary Assay for Modulators of Hemoglobin Beta Chain Splicing at IVS2 654 locus (AID 910).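 Also: HeLa cells stably carrying EGFP split by mutant beta-globin IVS2-654 intron; per-well total GFP intensity by laser scanning cytometry after 2-day treatment; % of control where 0% means no effect.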 In a few lines: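 Readout: per-well total peak green fluorescence (488 nm ex, 500–520 nm em) from objects 5–250 µm, reflecting correct splicing of an EGFP-654 reporter. Compounds were applied for 2 days at 37 °C to overnight-plated HeLa EGFP-654 cells; controls were DMSO and 500 nM IVS2-654 PNA.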

Assay [4] is described as follows: Confirmation and Secondary Assay for Modulators of Hemoglobin Beta Chain Splicing at IVS2 705 locus (AID 930).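 Also: HeLa cells stably expressing the EGFP-705 splicing reporter; % of control where 0% means no effect.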 In outline: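 HeLa cells stably carrying EGFP interrupted by mutant beta-globin IVS2-705 intron (CMV-driven) were seeded at 500 cells/well, treated next day with compound for 2 days at 37C; corrected splicing restores EGFP, read as total peak GFP intensity per well.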

The nature of assay [5]: qHTS Assay for Lipid Storage Modulators (AID 1519; calls by dose curve; as to activity change, negative = inhibition: % is scaled to controls: 0 for no effect and ±100 for the full control effect). The following applies: Drosophila S3 cells, BODIPY lipid droplet/cell ratio, laser cytometry, cells loaded with oleic acid; for activity change, negative = inhibition: at 57.5 µM (top of the series). In a few lines: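 Cells seeded at 5,000 per well were treated with compounds over a concentration series and loaded with oleic acid (400 uM, as added). Lipid droplet fluorescence (488 nm excitation, 500-530 nm channel) was read by laser-scanning cytometry and normalized to 20 uM Triacsin C.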

Assay [6] addresses Ubiquitin carboxyl-terminal hydrolase 1 (Homo sapiens) (UniProt O94782). Description: Inhibitors of USP1/UAF1: Pilot qHTS (AID 504865).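 Also: rhodamine fluorescence freed from ubiquitin-rhodamine substrate followed over time; top concentration of the series differs between compounds; % is scaled to controls: 0 for no effect and ±100 for the full control effect; nearly all actives have a fitted effect of over 35% in size.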 In outline:
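In 50mM HEPES pH 7.8 containing 0.5mM EDTA, 1mM TCEP, 0.1 mg/ml BSA and 0.01% Tween-20, 1nM USP1/UAF1 is exposed to compound for 15 min, then Ub-Rho (150nM final) is added and fluorescence is read over time.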

The mark [7] stands for this setting: measured here: cell count channel max response.
Where [8] appears, read: measured here: lipid channel max response.

Records with an inconclusive call do not appear. Calls of active or inactive are those of the source. Unless noted, calls follow the shape of the dose curve; as a rule, active = well fitted curve in the direction sought with a large enough effect; inconclusive = small, poorly fitted or top-dose-only effect, or another doubt; inactive = no such curve, though single readings can be large; an effect the other way counts as inactive or inconclusive.

Ubiquitin carboxyl-terminal hydrolase 1 (Homo sapiens), sequence (O94782 whole entry, looked up): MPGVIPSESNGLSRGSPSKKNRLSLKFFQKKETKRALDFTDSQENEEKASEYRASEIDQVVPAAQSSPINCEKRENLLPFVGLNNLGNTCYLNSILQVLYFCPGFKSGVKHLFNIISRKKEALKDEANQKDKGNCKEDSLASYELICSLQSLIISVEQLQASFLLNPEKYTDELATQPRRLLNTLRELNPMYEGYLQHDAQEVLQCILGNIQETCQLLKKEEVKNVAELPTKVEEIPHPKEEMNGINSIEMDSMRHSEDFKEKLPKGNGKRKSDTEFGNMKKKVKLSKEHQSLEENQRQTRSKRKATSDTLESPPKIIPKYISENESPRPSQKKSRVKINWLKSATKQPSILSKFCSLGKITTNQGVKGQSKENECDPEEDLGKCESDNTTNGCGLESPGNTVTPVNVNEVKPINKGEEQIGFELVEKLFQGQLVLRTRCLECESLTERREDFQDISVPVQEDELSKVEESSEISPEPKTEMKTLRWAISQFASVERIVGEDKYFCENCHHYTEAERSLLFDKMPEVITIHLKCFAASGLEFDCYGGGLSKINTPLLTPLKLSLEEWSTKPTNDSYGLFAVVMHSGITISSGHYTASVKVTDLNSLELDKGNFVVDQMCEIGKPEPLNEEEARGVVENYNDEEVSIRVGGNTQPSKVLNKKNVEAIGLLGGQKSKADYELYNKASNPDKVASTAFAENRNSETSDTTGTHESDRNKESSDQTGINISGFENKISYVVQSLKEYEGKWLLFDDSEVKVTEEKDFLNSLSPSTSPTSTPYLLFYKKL
Cytochrome P450 3A4 (Homo sapiens), sequence (P08684 whole entry, looked up): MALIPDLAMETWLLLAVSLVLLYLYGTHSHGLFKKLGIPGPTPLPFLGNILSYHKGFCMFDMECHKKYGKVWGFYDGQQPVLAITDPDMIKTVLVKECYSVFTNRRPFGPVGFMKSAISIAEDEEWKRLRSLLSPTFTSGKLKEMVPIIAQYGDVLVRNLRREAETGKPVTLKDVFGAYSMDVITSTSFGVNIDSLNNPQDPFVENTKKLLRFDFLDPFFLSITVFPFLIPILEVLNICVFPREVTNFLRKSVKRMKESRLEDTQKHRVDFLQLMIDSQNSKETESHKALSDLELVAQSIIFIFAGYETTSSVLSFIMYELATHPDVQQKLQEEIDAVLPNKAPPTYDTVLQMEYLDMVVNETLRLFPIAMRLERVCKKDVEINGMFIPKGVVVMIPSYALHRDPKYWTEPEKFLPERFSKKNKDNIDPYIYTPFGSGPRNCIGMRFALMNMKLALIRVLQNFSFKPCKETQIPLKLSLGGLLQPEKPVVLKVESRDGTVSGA

With `COc1ccc(/C=C/C(=O)c2ccc(O)cc2O)cc1OC`, the Potency in assay [1] is 1.26 µM (active). Moreover, the Potency entry in assay [2], in assay [3], in assay [4] and in assay [6] was “inactive” each time. Moreover, in assay [5], the activity change, negative = inhibition is -12.3% (inactive). Moreover, the max response is -8.55% in assay [5] (setting [7]) and -18.6% in assay [5] (setting [8]).

In the case of `CC1CC[C@@]23CCC4(C)[C@@]5(C)CCC6C(C)(C)C(O)CC[C@@]6(C)C5C=C[C@@]4(OC2=O)C3C1C` (stereo partly specified), the Potency in assay [1] is 5.01 µM (active). The Potency entry in assay [2], in assay [3], in assay [4] and in assay [6] was “inactive” in each case. For the same molecule, the activity change, negative = inhibition in assay [5] is 1.82% (inactive). Further, the max response in assay [5] (setting [7]) amounted to 9.51%; in assay [5] (setting [8]) it was 12.3%.

In the case of `CC1(C)CC2/C(CO)=C/C=C/[C@](C)(O)CC[C@]21O` (stereo partly specified), the Potency in assay [1] was 15.8 µM (active). Besides, the Potency result in assay [2], in assay [3], in assay [4] and in assay [6] was “inactive” in each case. For the same molecule, the activity change, negative = inhibition in assay [5] was 4.24% (inactive). Moreover, the max response in assay [5] (setting [7]) is 22.8%; in assay [5] (setting [8]) it was 29.9%.

For `CC1(C)C(=O)CC[C@@]2(C)C1CC(O)[C@@]1(C)C3=CC(=O)OC(c4ccoc4)[C@]3(C)CCC21` (stereo partly specified), the Potency in assay [1] is 15.8 µM (active). In addition, the Potency entry in assay [2], in assay [3], in assay [4] and in assay [6] was “inactive” each time. Moreover, the activity change, negative = inhibition in assay [5] was 11% (inactive). For the same molecule, the max response in assay [5] (setting [7]) is 13.9%; in assay [5] (setting [8]), 28.4%.

In the case of `CCCc1cc(OC)c2c(c1)OCO2`, in assay [1], the Potency is 7.94 µM (active). Besides, the Potency result in assay [2], in assay [3], in assay [4] and in assay [6] was “inactive” throughout. For the same molecule, in assay [5], the activity change, negative = inhibition was 11.5% (inactive). In addition, the max response in assay [5] (setting [7]) is -8.72%; in assay [5] (setting [8]), 1.71%.

As for `COc1cc(OC)c2c(=O)c(O)c(-c3ccc(OC)c(OC)c3)oc2c1`, the Potency in assay [1] is 2.51 µM (active). Further, the Potency result in assay [2], in assay [3], in assay [4] and in assay [6] was “inactive” each time. For the same molecule, in assay [5], the activity change, negative = inhibition was 4.09% (inactive). Further, the max response in assay [5] (setting [7]) came to 5.03%; in assay [5] (setting [8]) it was 9.16%.

Regarding `C=C1C2CC[C@@]3(C)C(c4ccoc4)OC(=O)C[C@@]13OC1CC(=O)C(C)(C)C(CC(=O)OC)[C@]12C` (stereo partly specified), the Potency in assay [1] was 5.01 µM (active). Moreover, the Potency entry in assay [2], in assay [3], in assay [4] and in assay [6] was “inactive” in each case. The activity change, negative = inhibition in assay [5] is 0.233% (inactive). The max response is -7.73% in assay [5] (setting [7]) and -5.31% in assay [5] (setting [8]).

As for `COc1ccc2c(c1)[C@]1(C)CCC(=O)C[C@H]1CC2`, in assay [1], the Potency is 3.16 µM (active). Further, the Potency entry in assay [2], in assay [3], in assay [4] and in assay [6] was “inactive” throughout. Besides, the activity change, negative = inhibition in assay [5] was 8.23% (inactive). For the same molecule, the max response in assay [5] (setting [7]) is -1.73%; in assay [5] (setting [8]), 6.33%.

Take `CCC(CCC(C)C1CCC2C3CC=C4CC(OC(C)=O)CC[C@@]4(C)C3CC[C@@]12C)C(C)C` (stereo partly specified): the Potency result in assay [1], in assay [3], in assay [4] and in assay [6] was “inactive” each time. In addition, the activity change, negative = inhibition in assay [5] is 5.75% (inactive). The max response worked out at 28.8% in assay [5] (setting [7]) and 28.4% in assay [5] (setting [8]).

For `COC1(C)CCC2OC2(C)CCC2C1CC2(C)C` (stereo unspecified), in assay [1], the Potency is 10 µM (active). In addition, the Potency entry in assay [2], in assay [3], in assay [4] and in assay [6] was “inactive” in each case. Further, in assay [5], the activity change, negative = inhibition was 4.15% (inactive). For the same molecule, the max response in assay [5] (setting [7]) was found to be 6.3%; in assay [5] (setting [8]) it was 11.9%.

Take `COC(=O)/C(C)=C/CC12OC(C)(C)C3CC(C=C4C(=O)c5cc6c(c(CCC(C)(C)Cl)c5OC431)OC1(C)CCC(=C(C)C)C6C1)C2=O` (stereo unspecified): the Potency entry in assay [1], in assay [3], in assay [4] and in assay [6] was “inactive” each time. Also, the activity change, negative = inhibition in assay [5] was 14.1% (inactive). Moreover, the max response in assay [5] (setting [7]) was 7.63%; in assay [5] (setting [8]), 20.5%.
